Screens deposited in PubChem BioAssay by The Scripps Research Institute Molecular Screening Center.
In the library only some 3.5% were active in any assay of this set; here they are far more common.
MITF inh: human MITF inhibition, primary screen. 0.91% of 650,000 active. AlphaScreen MITF homodimerization, bead proximity signal. O75030. inhibition, % at 2.6 µM; in the data active = inhibition above about 50%;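 note: 0% = vehicle wells with protein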
Target sequence (O75030 whole entry, looked up): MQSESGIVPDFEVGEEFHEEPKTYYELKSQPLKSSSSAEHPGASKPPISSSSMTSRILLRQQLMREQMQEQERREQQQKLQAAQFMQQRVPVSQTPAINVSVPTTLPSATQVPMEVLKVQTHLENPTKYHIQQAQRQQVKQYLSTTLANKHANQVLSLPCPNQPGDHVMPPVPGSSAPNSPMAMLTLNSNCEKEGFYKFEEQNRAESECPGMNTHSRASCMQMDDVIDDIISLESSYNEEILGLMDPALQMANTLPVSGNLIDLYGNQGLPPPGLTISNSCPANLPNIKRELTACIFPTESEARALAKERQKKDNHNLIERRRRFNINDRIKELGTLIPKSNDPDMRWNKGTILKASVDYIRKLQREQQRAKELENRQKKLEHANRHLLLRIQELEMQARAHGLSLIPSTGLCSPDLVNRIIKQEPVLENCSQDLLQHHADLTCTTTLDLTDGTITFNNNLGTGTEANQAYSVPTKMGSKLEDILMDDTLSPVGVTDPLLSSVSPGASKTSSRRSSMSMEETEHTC
TEAD-YAP block: TEAD-YAP interaction inhibition; HEK-TIYL cells, TEAD-Gal4/YAP UAS-luciferase luminescence; inhibition, % at 9.12 µM; 1.4% of 640,000 active; AID 1259422; in the data active = inhibition above about 32%;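 note: 0% = median of test compound wells and 100% = reference inhibitor wells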
FBW7 activator: human FBW7 E3 ligase activation, primary screen | Q969H0 | AlphaScreen FBW7–phospho-cyclin E peptide binding, activator screen | normalized activity (activation), % at 26.1 µM | 0.13% of 650,000 active | AID 1259310; in the data active = normalized activity above about 1.9%;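 note: purified mutant Fbw7 with reduced substrate affinity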
GPR151 ag: activates the human receptor GPR151; Q8TDV0; PathHunter beta-arrestin GPR151 cells, luminescence; activation, % at 11.2 µM; 1% of 650,000 active; AID 1508602; in the data active = activation above about 4.9%;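 note: 0% = median of compound wells and 100% = cells with positive control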
GPR151 conf act: human GPR151 activation, confirmation screen | GPR151 PathHunter beta-arrestin cells, luminescence, 90 min; % of EA-reagent control over plate median | AID 1508609 | 6,700 tested, under 10 active | shares compounds with GPR151 ag | activation, % at 11.2 µM;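 active = mean percent activation across replicates above the confirmation screen cutoff of 4.91%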
GPR119 ag: counter-screen for GPR151 activators: effect on human GPR119 | shares compounds with GPR151 ag | GPR119 PathHunter beta-arrestin cells, luminescence, 90 min; 0 = compound-well median, 100 = enzyme-acceptor control | activation, % at 11.2 µM | 0.3% of 6,700 active;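 active = mean percent activation in the counterscreen above 29.09%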;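 note: counterscreen on off-target GPR119 to flag nonselective hits from the GPR151 activator screen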
An asterisk follows results filed as active; . = no result shown.

SMILES	MITF inh	TEAD-YAP block	FBW7 activator	GPR151 ag	GPR151 conf act	GPR119 ag
COc1ccc(-n2c(SCC(=O)Nc3ccccc3OC)nc3ccsc3c2=O)cc1	4	2	0	-1	.	.
Cc1nonc1OCCCNc1ccc([N+](=O)[O-])cc1	4	17	1	-1	.	.
COc1ccc(S(=O)(=O)Oc2ccc(C=C3C(=O)NC(=O)NC3=O)cc2)cc1	9	2	-1	5.3*	1	10
O=C1NC(=O)C(=Cc2cccc(OS(=O)(=O)c3ccc(Cl)cc3)c2)C(=O)N1	-9	-21	-1	2	.	.
CC1CCN(C(=O)C2=CC(c3cccs3)=NS(=O)(=O)N2C)CC1	-6	5	0	5.4*	-1	-13
O=C(O)c1cccc2c1NC(c1ccc(Br)cc1)C1CC=CC21 (configuration not stated)	27	2	0	1	.	.
CN(Cc1nccs1)C(=O)CN1Cc2ccccc2OC(c2ccccc2F)C1 (configuration not stated)	3	2	1	6.6*	1	12
CCOc1ccc(CN(C(=O)c2cccs2)C2CCS(=O)(=O)C2)cc1 (configuration not stated)	5	-9	0	6.8*	0	9
Cc1cccc(NC(=O)C(c2ccc(Cl)cc2Cl)N2CCC2=O)c1 (configuration not stated)	-4	9	0	7.8*	1	1
O=C(CCC1(Cc2ccc3c(c2)OCO3)CCC(=O)N1)NC(c1ccccc1)c1ccco1 (configuration not stated)	-8	-6	0	-1	.	.
Cc1sc2nc(SCC(=O)Nc3ccc(Cl)c(C(F)(F)F)c3)n(-c3ccccc3)c(=O)c2c1C	21	-5	0	-1	.	.
COc1ccc(CNC(=O)COc2ncnc3c(Cl)cc(Cl)cc23)cc1	10	7	0	6.9*	0	10
O=C(Nc1cccc2ccccc12)c1nc2nc(-c3ccccc3)cc(C(F)(F)F)n2n1	4	4	0	0	.	.
CC(C)=CCN1CCNC(=O)C1CC(=O)N(C)Cc1ccncc1C (configuration not stated)	5	-2	0	-1	.	.
O=C(NCC1CCCN(S(=O)(=O)/C=C/c2ccccc2)C1)c1cc2ccccc2[nH]1 (configuration not stated)	-14	4	0	-1	.	.
COc1ccc(S(=O)(=O)Nc2ccc(I)cc2)cc1C	2	4	0	6.8*	0	-8
CCN1/C(=C/c2ccc3cc(OC)ccc3[n+]2CC)Sc2ccc(C3CCCCC3)cc21	24	88*	-1	9.3*	-1	-3
CCC1CCCCN1C(=O)c1sc2ncn(CC(=O)Nc3ccccc3OC)c(=O)c2c1C (configuration not stated)	6	5	0	-1	.	.
O=C(N/N=C/c1ccc(F)cc1)C(=O)Nc1cccc(Cl)c1	10	1	0	5.0*	1	12
O=C(O)CCN1C(=O)/C(=C\c2cccc(O)c2)SC1=S	18	8	0	-1	.	.
O=C(ON1C(=O)CCC1=O)c1ccc([N+](=O)[O-])cc1	-5	1	0	-2	.	.
CCOC(=O)C1C(=O)CC(C)(O)C(C(=O)OCC)C1c1ccc(C(C)C)cc1 (configuration not stated)	-12	0	0	0	.	.
Nc1ccc(-c2nnn(CC(=O)Nc3ccc(C4CCCCC4)cc3)n2)cc1	-7	-5	0	8.1*	1	12
O=C(Nc1cccc(-c2ccc(F)cc2)c1)C1CCCN(C(=O)c2cscn2)C1 (configuration not stated)	9	7	0	17*	0	-1
O=C1OC(c2cccc(Cl)c2)=N/C1=C\C=C\c1ccccc1	-4	-2	0	1	.	.
SMILES	MITF inh	TEAD-YAP block	FBW7 activator	GPR151 ag	GPR151 conf act	GPR119 ag
COCCCNC(=O)CN(c1ccc(I)cc1)S(C)(=O)=O	12	0	0	6.7*	0	11
CCOC(=O)C1CCCN(C(=O)c2cccc(-n3c(=S)[nH]c4cc(Cl)ccc4c3=O)c2)C1 (configuration not stated)	4	0	0	6.6*	1	9
COC(=O)c1cccc(NC(=O)CCCC(=O)O)c1C	-16	-12	0	1	.	.
CN1CCN(c2cc(-c3ccc(F)cc3)nc(-c3ccncc3)n2)CC1	18	-3	0	-1	.	.
COc1ccccc1NC(=O)CSc1nc2ccsc2c(=O)n1-c1ccc(Cl)cc1	-4	0	0	5.6*	1	10
CCOc1cc(C=C2C(=O)NC(=O)NC2=O)ccc1OS(=O)(=O)c1ccc(OC)cc1	-11	6	0	6.0*	1	4
CC(C)=C/C(C)=N/Nc1ccc(S(N)(=O)=O)cc1[N+](=O)[O-]	-3	4	0	4.9*	-1	-9
CCOC(=O)c1ccc(Nc2ncnc3c2cnn3C)cc1	10	-17	0	-1	.	.
CCOc1cc(/C=C2\C(=O)NC(=O)N(c3ccc(Br)c(C)c3)C2=O)ccc1O	3	5	0	5.0*	0	-6
CC1(C)Oc2ccc(C(=O)N3CCCC3)cc2N(CC(=O)NCc2ccccc2)C1=O	8	-2	0	6.1*	2	8
CSc1cccc(NC(=O)COc2ccc(S(=O)(=O)NC3CCCCC3)cc2)c1	-1	-4	0	5.3*	2	3
COc1ccc(C(=O)Nc2nnc(SCc3ccccc3F)s2)c(OC)c1	21	-21	0	0	.	.
CCOCCCNC(=O)c1cn(C)c2ccc(S(=O)(=O)N3CCC(C)CC3)cc2c1=O	19	9	0	2	.	.
Cc1ccc(NC(=O)CN(c2ccccc2Br)S(C)(=O)=O)cc1	4	3	0	1	.	.
Cc1ccnc2c(NCN3C(=O)C4C5C=CC(C5)C4C3=O)cccc12 (configuration not stated)	-1	-3	0	2	.	.
CSc1ncc(Cl)c(C(=O)Nc2ccc(C)c(C)c2)n1	-3	-3	0	9.9*	0	-8
COc1ccc(C2CC(=O)c3c([nH]c(C(=O)OCCSC)c3C)C2)cc1 (configuration not stated)	18	-3	0	1	.	.
COc1cc(Nc2nc(Nc3ccccc3)nc3c2ncn3Cc2ccc(C(F)(F)F)cc2)cc(OC)c1OC	3	3	0	-1	.	.
COc1ccc(NC(=O)CN(c2cccc(C(F)(F)F)c2)S(=O)(=O)c2ccccc2)cc1	7	0	0	0	.	.
CCOC(=O)C1CCCCN1Cc1cc(C)c(OC)cc1C (configuration not stated)	36	-2	0	4.9*	-1	-14
CC(=O)Nc1cc(C(=O)O)cc(N)c1Cl	16	0	0	5.5*	-1	-2
